Sampled rows, rich in hits. Any-hit rate of the full collection: about 18%.
RORg inh: inhibitors of mouse ROR gamma transcriptional activity; P51450; Drosophila S2 Gal4-RORgamma UAS-luciferase reporter, 20 h; Potency, µM (titrated, usually from 53.6 µM), inactives show at the top dose activity change, negative = inhibition, most hits filed as inhibitors; 5.4% of 310,000 active; AID 2551; further: potency means the concentration at half of the fitted maximal effect; nearly all actives have a fitted effect of over 60% in size
Target sequence (P51450 whole entry, looked up, the tested form may be a part): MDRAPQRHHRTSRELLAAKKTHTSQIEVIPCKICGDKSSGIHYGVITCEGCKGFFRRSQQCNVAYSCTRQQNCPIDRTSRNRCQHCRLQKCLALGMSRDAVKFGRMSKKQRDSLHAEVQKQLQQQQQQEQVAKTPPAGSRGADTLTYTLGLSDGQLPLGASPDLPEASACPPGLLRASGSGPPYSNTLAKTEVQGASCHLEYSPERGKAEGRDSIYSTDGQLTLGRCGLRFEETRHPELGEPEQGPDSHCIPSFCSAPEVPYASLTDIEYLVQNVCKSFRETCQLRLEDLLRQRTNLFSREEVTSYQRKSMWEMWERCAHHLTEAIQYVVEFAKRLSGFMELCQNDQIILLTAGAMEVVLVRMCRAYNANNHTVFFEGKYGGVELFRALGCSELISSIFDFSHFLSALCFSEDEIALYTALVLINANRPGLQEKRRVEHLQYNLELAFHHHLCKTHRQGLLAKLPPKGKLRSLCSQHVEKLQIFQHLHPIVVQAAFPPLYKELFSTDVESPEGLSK
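Stably transfected Drosophila Schneider cells are the test system, with ROR gamma fused to Gal4 and luciferase under UAS control; luminescence is read after 20 hr of 700 uM copper sulfate induction at ambient temperature.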
VP16 counter: Gal4-VP16 reporter inhibition counter-screen; 3.5% of 310,000 active; Potency, µM (titrated, usually from 53.6 µM), without a hit: top-dose activity, negative = inhibition, hits mostly inhibitors; Drosophila S2 Gal4-VP16 UAS-luciferase, luminescence, 20 h;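 further: Gal4-VP16 expression switched on by copper sulfate through the metallothionein promoter; potency means the concentration at half of the fitted maximal effect; nearly all actives have a fitted effect of over 50% in size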
IL1B secr inh: blocks inflammasome-driven IL-1 beta release; THP-1 LPS/ATP IL-1B secretion, AlphaLISA, 16 h; hits give low values; activity change, % at 57.5 µM; 4.7% of 360,000 active; in the data active means activity change below about -50%; inconclusive means mostly about -30% to -49%
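THP-1 cells pretreated 1 hr with compounds (up to 57.5 uM final), then stimulated with LPS (250 ng/mL final) plus ATP (1.25 mM final); secreted IL-1B measured by AlphaLISA after 16 hr, decreased signal indicating inhibition.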
DT40 TDP1 CPT: DT40-hTDP1 cell growth loss with CPT; Potency, µM (series often up to 46.2 µM), for inactives: at the highest dose activity change, negative = growth inhibition, actives largely listed as inhibitors; chicken DT40 Tdp1-/-;hTDP1 cells + 20 nM CPT, ATP luminescence, 48 h; AID 686979; 12% of 420,000 active; further: potency means the concentration at half of the fitted maximal effect; nearly all actives have a fitted effect of over 55% in size
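Chicken DT40 Tdp1-/- cells complemented with human TDP1, 400 cells/well, exposed to compounds plus 20 nM camptothecin for at least 48 h at 37 C; viability read as ATP content by CellTiter-Glo luminescence.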
DT40 TDP1 no CPT: qHTS for Inhibitors of human tyrosyl-DNA phosphodiesterase 1 (TDP1): qHTS in cells in absence of CPT; 15% of 420,000 active; DT40 Tdp1-/- hTDP1 cells, no CPT, ATP luminescence, 48 h; AID 686978, 2013; Potency, µM (highest dose often 46.2 µM), without a hit: top-dose activity change, negative = growth inhibition, usual class: inhibitors; further: potency means the concentration at half of the fitted maximal effect; nearly all actives have a fitted effect of over 55% in size
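Compound effects on proliferation are scored in DT40 Tdp1-/-;hTDP1 cells in the absence of CPT. ATP levels (CellTiter-Glo luminescence) are recorded after a ≥48 hr, 37 °C incubation.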
LDHA inh: LDHA (human) enzyme inhibition | purified LDHA, NADH/diaphorase-resazurin fluorescence; hits give low values | AID 1347041 | 0.15% of 480,000 active | activity change, % (values are at about 110 or 230 µM) | P00338; in the data active means activity change below about -30%; inconclusive means mostly about -25% to -30%;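 further: plate controls were DMSO wells for no effect and wells without enzyme for full effect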
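LDH5 2 nM; NADH 0.06 mM, pyruvate 0.2 mM; 200 mM Tris pH 7.4, EDTA, Tween-20; 5 min RT. Detection: diaphorase 0.133 mg/mL + resazurin 37 µM, fluorescence ex540/em590 at 0 and 20 min; normalized to enzyme-free and DMSO wells.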
Starred values were filed as active, the others as inactive; ? = inconclusive; nt = no result shown; [ ] = remark or other dose. Unless noted, the call rests on the fitted dose curve; in most records, active means well fitted curve in the direction sought with a large enough effect; inconclusive means small, poorly fitted or top-dose-only effect, or another doubt; inactive means no such curve, though single readings can be large; an effect the other way counts as inactive or inconclusive. Unless noted, on the % scale 0 is the no-effect control and ±100 the full control effect.

SMILES | RORg inh | VP16 counter | IL1B secr inh | DT40 TDP1 CPT | DT40 TDP1 no CPT | LDHA inh
CC(C)(C)C(=O)Nc1cccc(NC(=O)c2cc(F)c(Cl)cc2Cl)c1 | nt | nt | nt | nt | nt | 1.9
N#Cc1ccccc1COC(=O)c1ccc(Cl)cc1 | nt | nt | nt | nt | nt | 8.2
COc1ccc(NC(=O)Nc2nnc(SCC(=O)Nc3cccc(C)c3C)s2)cc1 | nt | nt | nt | 18.4µM* | 7.31µM* | -1.8
Cc1ccc2nc(NC(=O)c3ccc(-c4nc5ccccc5s4)s3)sc2c1 | 7.94µM* | 5.8% | 44.6 | ? | ? | -0.6
Cc1ccccc1Cn1nc(C)c(NC(=O)c2cc(CC(C)C)on2)c1C | ? | ? | -16.3 | ? | ? | 1.7
Cn1c(Cn2nnc3ccccc32)nnc1SCC(=O)N1c2ccccc2CCc2ccccc21 | ? | -9.9% | -12.7 | 23.1µM* | ? | 2.6
CCOC(=O)C1=C(c2ccccc2)NC(=O)NC1c1cc(Cl)c(O)c(OC)c1 (configuration not stated) | ? | 2.9% | -1.6 | -21.6% | ? | 7.4
CN(Cc1ccc(Br)cc1)C(=O)c1ccc(NS(C)(=O)=O)cc1 | nt | nt | nt | nt | nt | -1.6
COc1ccc(CCNC(=O)c2cc(-c3cc(Cl)ccc3O)n[nH]2)cc1OC | -17.5% | -4.0% | -5.9 | ? | 11.6µM* | -7.3
S=c1nc(SCc2ccccc2)[nH]c2ccccc12 | 1.41µM* | 10µM* | 33.4 | -14.7% | ? | -14.1
COc1ccccc1-c1c(C)nn2c(NCCN3CCCC3)cc(C)nc12 | 6.31µM* | 7.08µM* | ? | 16.6% | -22.5% | -3.4
CCOC(=O)C1CCCN(C(=O)Cn2cccc2-c2nc(-c3ccc(C)cc3)no2)C1 (configuration not stated) | nt | nt | nt | nt | nt | -4.7
CCN(c1ccccc1)S(=O)(=O)c1ccc(NC(=O)c2cc(=O)c3c(C)cc(C)cc3o2)cc1 | nt | nt | nt | 2.4% | -17.5% | 7.4
Cc1cccn2c(=O)c3cc(C#N)c(=NC(=O)c4cccs4)n(CCCOC(C)C)c3nc12 | -10.5% | -12.1% | -15.5 | ? | 18.4µM* | 8.8
CCOC(=O)[C@]12CCC=C1N(Cc1ccc(Cl)cc1Cl)C(=O)[C@H](CC(=O)NCC13CC4CC(CC(C4)C1)C3)C2 | nt | nt | -10.2 | ? | 20.6µM* | -1.7
Cc1nc2c(cc(OCc3ccc(F)cc3)c3ccsc32)s1 | nt | nt | nt | nt | nt | 15.1
CC(=O)Nc1ccc(Nc2cc(C)c3ccccc3n2)cc1 | 27.3% | -1.6% | -92.4* | ? | ? | -0.2
CC(C)(C)c1ccc(C(=O)Nc2c(NCc3ccccc3)c3ccccc3oc2=O)cc1 | nt | nt | nt | nt | nt | -1.8
CCc1ccc(Nc2nc(-c3ccc4c(c3)CC(=O)N4)cs2)cc1 | nt | nt | nt | nt | nt | -6.4
CCOc1ccc(N=C2NN=C(c3cc(C)n(CC4CCCO4)c3C)CS2)cc1 (configuration not stated) | 29.0% | -9.5% | 23.1 | ? | 23.1µM* | -6.7
CCCCn1nnnc1C(c1ccccc1)N1CCN(c2cccc(C)c2C)CC1 (configuration not stated) | nt | nt | -15.3 | ? | 16.4µM* | 0.9
C=CCN(CC=C)c1ccc(/C=C/c2ccnc3ccccc23)cc1 | nt | nt | nt | 17.8µM* | ? | 4.5
COc1cc(C2C(Oc3ccccc3C)C(=O)N2Cc2ccc(F)cc2)cc(OC)c1OC (configuration not stated) | ? | 0.8% | 27.9 | 1.3% | ? | -0.8
CC1(C)CCCN(C(=O)c2coc(=O)c(Br)c2)C1 | 5.8% | -2.9% | 10.9 | 0.92µM* | 0.82µM* | -12.9
CCOc1ccc(OCC)c(S(=O)(=O)N2CCCCC2C)c1 (configuration not stated) | -21.2% | -1.8% | 6.7 | 23.1µM* | ? | 0.7
SMILES | RORg inh | VP16 counter | IL1B secr inh | DT40 TDP1 CPT | DT40 TDP1 no CPT | LDHA inh
CCC(C)c1ccccc1NC(=O)c1cc(C)nc2ccccc12 (configuration not stated) | nt | nt | nt | nt | nt | -2.3
O=C(Cc1noc(C(=O)NCc2ccccn2)n1)Nc1cccc2ncccc12 | nt | nt | nt | nt | nt | -4.2
COc1ccc(/C=N\NC(=O)CCN2CCN(c3ccccc3)CC2)cc1OC | 10.8% | -14.8% | 2.8 | -3.3% | -22.2% | -3.9
CCOC(=O)c1cn2nc(Oc3ccc(C)cc3)ccc2n1 | 3.9% | 6.5% | nt | -16.9% | ? | -0.6
CC(=O)c1cccc(NC(=O)c2sc(-n3nc(C)c(Cc4ccccc4)c3C)nc2C)c1 | nt | nt | nt | ? | ? | -0.5
COc1ccc(CNC(=O)C2CCCN(c3nnc(C)c4c(C)n(-c5ccc(C)cc5)nc34)C2)cc1 (configuration not stated) | nt | nt | nt | 13µM* | 20.6µM* | -2.6
CCCC(=O)c1cc(F)c(N2CCOCC2)cc1C | 4.5% | 13.7% | -5.0 | -11.4% | -13.1% | -2.5
Cc1nc2c(sc3nc(N4CCOCC4)c4c(c32)CC(C)(C)OC4)c(-c2ccccc2)c1C(=O)O | 33.4% | 1.5% | -10.4 | 25.9µM* | ? | -1.8
CC1(C)CCC[C@]2(C)C(CS(=O)c3ccccc3)=C(C=O)CC[C@@H]12 (some centres not stated) | nt | nt | ? | ? | 20.6µM* | -0.3
Cc1[nH]c2ccccc2c1/C=C/c1nc2ccccc2c(=O)n1-c1cccc([N+](=O)[O-])c1 | -26.4%[10 µM] | ? | 1.0 | ? | 18.4µM* | -2.3
COc1ccc(NCc2nnc(SCCN3CCCCC3)n2-c2ccc(C)cc2)cc1 | 6.6% | -5.0% | -20.8 | -4.5% | -9.5% | 2.6
CCCN1C(C(=O)c2ccccc2)=C(OC(=O)c2ccc(F)cc2)c2ccccc2S1(=O)=O | nt | nt | nt | 5.17µM* | 4.61µM* | 1.4
CCOC(=O)c1c(NC(=O)CSc2nc3ccc(C)cc3[nH]2)sc2c1CC(C)(C)NC2(C)C | nt | nt | -85.1* | ? | ? | -2.9
O=C(COc1ccccc1Cl)Nc1ccc(C(=O)N2CCCCC2)cc1 | ? | 3.3% | -1.6 | ? | ? | -4.1
COc1ccc(-c2nnc(Sc3nc4ccccc4o3)c3ccccc23)cc1 | 17.0% | 0.9% | -101.4* | ? | 20µM* | -10.0
CC(C)(C)NC(=O)COc1ncnc2ccc(Br)cc12 | nt | nt | nt | nt | nt | -12.1
CC(C)(C)c1ccc(O)c(NC(=O)c2n[nH]c(=O)c3ccccc23)c1 | nt | nt | nt | nt | nt | 0.5
CCC(=O)Nc1ccc2oc(-c3cccc(OC)c3)nc2c1 | nt | nt | nt | nt | nt | 5.7
CCOc1ccccc1NC(=O)CCc1c(C)nc2c(c(C)nn2-c2ccccc2)c1C | nt | nt | nt | 16.4µM* | 16.4µM* | -2.2
COc1ccc(C2=NS(=O)(=O)N(C)C(C(=O)Nc3ccc4c(c3)OCO4)=C2)cc1OC | -4.3% | -14.0% | 8.2 | 16.4µM* | 16.4µM* | 11.4

Compound activity (PubChem BioAssay)
